Assay results taken from the supplement of paper PMC11732987, “Enantioselective OTUD7B fragment discovery through chemoproteomics screening and high-throughput optimisation” (Communications Chemistry, 2025).

biological target: T1, VCPIP1 (UniProt Q96JH7); assay: log2 ratio of Biotin-Ahx-Ub-VS probe labelling (fragment/DMSO); higher = less target engagement (more negative = stronger competition), active = hit call of the paper (q ≤ 0.05, log2 ratio ≤ -1); conditions: compound concentration: 200 uM; treatment time: 3 h
T1 sequence (whole entry): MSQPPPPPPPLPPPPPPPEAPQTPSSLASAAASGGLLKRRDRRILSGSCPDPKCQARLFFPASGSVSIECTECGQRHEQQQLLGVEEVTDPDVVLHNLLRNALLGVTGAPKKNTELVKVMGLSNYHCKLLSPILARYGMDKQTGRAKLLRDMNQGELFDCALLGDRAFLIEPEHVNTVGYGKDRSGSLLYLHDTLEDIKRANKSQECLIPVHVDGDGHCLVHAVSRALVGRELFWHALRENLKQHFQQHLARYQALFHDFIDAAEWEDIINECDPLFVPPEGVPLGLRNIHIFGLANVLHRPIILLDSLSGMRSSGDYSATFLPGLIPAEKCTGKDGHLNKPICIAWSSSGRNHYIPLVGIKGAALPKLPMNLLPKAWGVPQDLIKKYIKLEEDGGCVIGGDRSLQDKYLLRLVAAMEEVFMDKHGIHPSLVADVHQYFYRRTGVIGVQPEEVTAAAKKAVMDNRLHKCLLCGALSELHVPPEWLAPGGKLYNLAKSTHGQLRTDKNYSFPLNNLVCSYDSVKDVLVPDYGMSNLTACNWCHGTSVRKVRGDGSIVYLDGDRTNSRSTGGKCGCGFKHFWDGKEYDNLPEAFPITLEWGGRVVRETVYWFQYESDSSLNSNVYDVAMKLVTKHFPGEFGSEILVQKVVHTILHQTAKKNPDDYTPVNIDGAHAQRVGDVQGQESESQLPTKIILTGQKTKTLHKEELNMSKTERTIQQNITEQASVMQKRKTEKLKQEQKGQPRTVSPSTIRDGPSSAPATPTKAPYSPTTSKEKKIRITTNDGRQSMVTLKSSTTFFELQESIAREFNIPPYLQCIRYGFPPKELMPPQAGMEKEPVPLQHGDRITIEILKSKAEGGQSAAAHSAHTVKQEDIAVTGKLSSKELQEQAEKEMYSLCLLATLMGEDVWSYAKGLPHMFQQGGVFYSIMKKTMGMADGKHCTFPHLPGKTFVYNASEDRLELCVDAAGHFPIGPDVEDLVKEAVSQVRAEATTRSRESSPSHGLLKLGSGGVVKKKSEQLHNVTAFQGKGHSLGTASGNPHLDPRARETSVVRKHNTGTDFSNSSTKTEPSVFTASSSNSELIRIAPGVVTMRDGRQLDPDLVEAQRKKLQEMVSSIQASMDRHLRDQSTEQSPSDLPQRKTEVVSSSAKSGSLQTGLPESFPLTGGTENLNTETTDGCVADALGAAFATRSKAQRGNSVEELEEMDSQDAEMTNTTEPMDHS
Method: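 Competitive ABPP in HEK293T cell lysate. Lysates were treated with each chloroacetamide fragment at 200 µM for 3 h, then with Biotin-Ahx-Ub-VS (0.5 µM, 1 h), NeutrAvidin-enriched and analysed by diaPASEF LC-MS/MS. Protein LFQ was median-normalised; average log2 ratio is fragment/DMSO from an unpaired t-test (n=3 treated, n=44 DMSO). Hits: q ≤ 0.05, log2 ratio ≤ -1, unique peptides ≥ 2.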

log2 ratio of Biotin-Ahx-Ub-VS probe labelling, active:
N#Cc1cnn(-c2ccccc2)c1NC(=O)CCl -2.18
Cc1ccc(CC(NC(=O)CCl)c2ccccn2)cc1.Cl (stereo not given) -1.64
Cc1ccc(C(=O)NCCNC(=O)CCl)cc1 -2.4
COc1ccc(-c2csc(NC(=O)CCl)n2)cc1 -1.46
CS(=O)(=O)c1ccc(CNC(=O)CCl)cc1 -1.22
Cc1ccccc1CN(C)C(=O)CCl -1.46
CC(NC(=O)CCl)c1cccc2ccccc12 (stereo not given) -1.05
O=C(CCl)NCCc1ccc2c(c1)OCCO2 -2.55
O=C(CCl)NCc1ccc(Cl)cc1 -1.16
O=C(CCl)N1CCOC(c2cccc(F)c2)C1 (stereo not given) -1.67
Cl.O=C(CCl)N1CCC(n2nc3ccccc3n2)CC1 -2.56
C#Cc1cccc(NC(=O)CCl)c1 -2.17
O=C(CCl)Nc1ccc(N2CCCC2=O)cc1 -1.2
O=C(CCl)Nc1nc(-c2cccs2)cs1 -2.02

log2 ratio of Biotin-Ahx-Ub-VS probe labelling, inactive:
COc1ccc(C2CCCN2C(=O)CCl)c(OC)c1 (stereo not given) -0.545
O=C(CCl)N1CCN(C(=O)Nc2ccccc2)CC1 -0.418
Cc1cccnc1NC(=O)C1CCN(C(=O)CCl)CC1.Cl -0.543
CCN1C(=O)C2CN(C(=O)CCl)CCN2C1=O (stereo not given) 0.103
CCN(C(=O)CCl)C1CCCCC1 -0.114
Cc1ncc2c(n1)CCN(C(=O)CCl)C2 0.323
O=C(CCl)NCCc1ccc(F)cc1 -0.91
Cc1conc1C1CN(C(=O)CCl)C1 -0.949
CCCn1nccc1NC(=O)CCl -0.41
CN(C)C(=O)c1ccc(CNC(=O)CCl)cc1 -0.952
O=C(CCl)Nc1ccc(F)cc1F -0.736
CC1CN(c2ccc(NC(=O)CCl)cc2)CC(C)O1 (stereo not given) -0.624
NC(=O)C1CCCCN1C(=O)CCl (stereo not given) -0.253
Cc1ccc(CN(C)C(=O)CCl)o1 -0.13
Cl.O=C(CN1CCN(C(=O)CCl)CC1)Nc1ccc(F)cc1 -0.257
O=C(CCl)N[C@H]1CCS(=O)(=O)c2ccccc21 -0.862
O=C(CCl)N1CC2(CCOCC2)C1 -0.356
COCC1C=CCCN1C(=O)CCl (stereo not given) -0.426
O=C(CCl)N1CCc2ccccc2C(O)C1 (stereo not given) -0.506
CS(=O)(=O)N1CCCN(C(=O)CCl)CC1 -0.326
NC(=O)C1CCCN(C(=O)CCl)C1 (stereo not given) -0.167
O=C(CCl)Nc1ccccc1C(F)(F)F -0.635
O=C(CCl)N1CCC(C(O)c2ccc(F)cc2)CC1 (stereo not given) -0.764
Cc1nnc(C(NC(=O)CCl)c2ccccc2)n1C (stereo not given) 0.452
O=C(O)C1Cc2ccccc2CN1C(=O)CCl (stereo not given) -0.368
Cc1cc(C2CCCN2C(=O)CCl)nn1C.Cl (stereo not given) -0.866
